Only some compounds are listed: those with a hit (about 18% of all), similar ones and a draw of the others.
IL1B secr inh = blocks inflammasome-driven IL-1 beta release. THP-1 LPS/ATP IL-1B secretion, AlphaLISA, 16 h; active compounds read low. activity change, % at 57.5 µM. 360,000 tested, 4.7% active; in the data active = activity change below about -50%; inconclusive = mostly about -30% to -49%
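Secreted IL-1B measured by AlphaLISA bead assay after 16 h compound exposure of THP-1 cells; compounds (final up to 57.5 uM) added 1 h before LPS (250 ng/mL) and ATP (1.25 mM) stimulation; lower signal means less secretion.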
TDP1 inh = inhibitors of human tyrosyl-DNA phosphodiesterase TDP1; recombinant TDP1, AlphaScreen DNA substrate cleavage; Potency, µM (highest dose often 130 µM), actives largely listed as inhibitors; 350,000 tested, 0.28% active; AID 485290; note: nearly all actives have a fitted effect of over 40% in size
Target sequence (Q9NUW8 whole entry, looked up): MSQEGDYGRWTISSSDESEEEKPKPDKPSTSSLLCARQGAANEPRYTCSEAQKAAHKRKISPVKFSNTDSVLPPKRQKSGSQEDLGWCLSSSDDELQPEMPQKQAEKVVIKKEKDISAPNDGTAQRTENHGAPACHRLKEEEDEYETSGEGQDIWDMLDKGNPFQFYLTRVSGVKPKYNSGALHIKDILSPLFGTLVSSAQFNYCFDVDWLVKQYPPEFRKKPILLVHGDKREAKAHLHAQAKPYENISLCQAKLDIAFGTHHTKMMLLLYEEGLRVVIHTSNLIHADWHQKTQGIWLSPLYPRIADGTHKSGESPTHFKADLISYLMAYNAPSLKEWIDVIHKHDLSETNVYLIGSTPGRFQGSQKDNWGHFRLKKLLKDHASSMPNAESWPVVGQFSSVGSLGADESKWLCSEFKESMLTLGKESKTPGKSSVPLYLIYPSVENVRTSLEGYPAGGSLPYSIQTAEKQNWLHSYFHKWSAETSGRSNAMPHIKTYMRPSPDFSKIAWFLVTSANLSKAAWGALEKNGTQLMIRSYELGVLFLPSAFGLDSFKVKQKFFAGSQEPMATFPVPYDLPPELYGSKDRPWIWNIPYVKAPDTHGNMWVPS
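Here, a 5' biotin and 3' phosphotyrosine-FITC DNA oligonucleotide reports Tdp1 activity: intact substrate bridges AlphaScreen beads, while cleavage leaves a 3' phosphate and drops signal. All incubations at room temperature.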
TDP1 cell noCPT = qHTS for Inhibitors of human tyrosyl-DNA phosphodiesterase 1 (TDP1): qHTS in cells in absence of CPT. DT40 Tdp1-/- hTDP1 cells, no CPT, ATP luminescence, 48 h. Potency, µM (series often up to 46.2 µM), hits mostly inhibitors. 420,000 tested, 15% active; note: nearly all actives have a fitted effect of over 55% in size
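DT40 Tdp1-/-;hTDP1 cells, no CPT (DMSO vehicle only), 400 cells/well; compounds pin-transferred; ≥48 hr, 37 °C; CellTiter-Glo 30 min RT dark, luminescence read.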
TGFb SMAD3 inh = blocks TGF-b signaling. Potency, µM (series often up to 46.1 µM), hits mostly inhibitors. HepG2 CAGA-GFP TGF-b/SMAD3 reporter, GFP fluorescence, 18 h; TGF-beta stimulated, 500 pg/mL final. 410,000 tested, 1.2% active; note: nearly all actives have a fitted effect of over 65% in size
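Inhibition of TGF-beta-driven CAGA-GFP reporter expression in HEPG2 cells is measured by cellular GFP fluorescence after 18 h stimulation with 500 pg/mL recombinant TGF-beta in 1% FBS medium at 37 degrees C.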
HepG2 tox = kills HepG2 cells in TGF-b inhibitor counter-screen | 410,000 tested, 0.76% active | AID 588856 | Potency, µM (top dose mostly 46.1 µM), hits mostly cytotoxic | HepG2 CAGA-GFP viability, ATP luminescence, 18 h
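HepG2 CAGA-GFP cells (1000/well, DMEM with 1% FBS) received compound, then TGF-beta at 500 pg/mL final, and were incubated 18 hours at 37 degrees C. Viability was read by CellTiter-Glo luminescence. Media-only wells were set as complete cell-killing and DMSO as no toxicity.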
TDP1 cell CPT = DT40-hTDP1 cell growth loss with CPT | chicken DT40 Tdp1-/-;hTDP1 cells + 20 nM CPT, ATP luminescence, 48 h | Potency, µM (highest dose often 46.2 µM), most hits filed as inhibitors | 420,000 tested, 12% active | AID 686979; note: nearly all actives have a fitted effect of over 55% in size
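Chicken DT40 Tdp1-/- cells complemented with human TDP1, 400 cells/well, exposed to compounds plus 20 nM camptothecin for at least 48 h at 37 C; viability read as ATP content by CellTiter-Glo luminescence.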
A number is an active result; [ ] = remark or other dose. Unless noted, calls come from the whole dose curve; as a rule, active = well fitted curve in the direction sought with a large enough effect; inconclusive = small, poorly fitted or top-dose-only effect, or another doubt; inactive = no such curve, though single readings can be large; an effect the other way counts as inactive or inconclusive.

For O=C(Cc1ccccc1)N/N=C/c1cc(Br)cc(Cl)c1O the results were IL1B secr inh inconclusive, TDP1 inh inactive, TDP1 cell noCPT 2.3µM, TGFb SMAD3 inh inactive, HepG2 tox inactive and TDP1 cell CPT 3.7µM.
For Cc1noc(C)c1C(=O)N1CCC2(CCCN(Cc3ccc(C#N)cc3)C2)CC1 the results were TDP1 cell noCPT inconclusive and TDP1 cell CPT inactive.
Screening COCCNC(=O)C1CC(c2cccc(OC)c2)=NO1 (configuration not stated) returned IL1B secr inh inactive, TDP1 inh inactive, TDP1 cell noCPT inconclusive, TGFb SMAD3 inh inactive, HepG2 tox inactive and TDP1 cell CPT inactive.
`Cc1ccc(C)c(N2CCN(Cc3nnnn3C3CCCCC3)CC2)c1` gave IL1B secr inh inactive, TDP1 inh inactive, TDP1 cell noCPT inconclusive, TGFb SMAD3 inh inactive, HepG2 tox inactive and TDP1 cell CPT inconclusive.
For COc1ccc(-c2cc(C(=O)N/N=C/c3cc(OC)c(OC)cc3OC)c3ccccc3n2)cc1 the results were IL1B secr inh inactive, TDP1 cell noCPT 9.2µM, TGFb SMAD3 inh inactive, HepG2 tox inactive and TDP1 cell CPT 10µM.
Screening Cc1ccc(C(=O)c2sc(Nc3ccc(F)cc3)nc2N)c(C)c1 returned TDP1 inh inactive, TDP1 cell noCPT 14.6µM, TGFb SMAD3 inh 12.6µM, HepG2 tox inactive and TDP1 cell CPT 13µM.
`COc1ccccc1-c1cccc([C@@H]2C[C@H]3[C@H](CON3C)CN2S(=O)(=O)c2ccccc2C)c1` gave IL1B secr inh inactive, TDP1 cell noCPT 21µM, TGFb SMAD3 inh inactive, HepG2 tox inactive and TDP1 cell CPT 15µM.
For COc1ccc(/C=C2/SC(=O)NC2=O)cc1 the results were IL1B secr inh inactive, TDP1 inh inactive, TDP1 cell noCPT inactive, TGFb SMAD3 inh inactive, HepG2 tox inactive and TDP1 cell CPT inconclusive.
`CC(=O)NC1C(=O)N=C(SCC(=O)NCc2ccccc2)NC1=O` (configuration not stated) gave IL1B secr inh inactive, TDP1 inh 25.1µM, TDP1 cell noCPT inactive, TGFb SMAD3 inh inactive, HepG2 tox inactive and TDP1 cell CPT inactive.
For O=C(C[C@H]1C/C=C\C[C@H](NC(=O)OCC2c3ccccc3-c3ccccc32)C(=O)OC[C@H](Cc2ccccc2)NC1=O)N[C@H](CO)Cc1ccccc1 the results were IL1B secr inh inactive, TDP1 inh inactive, TDP1 cell noCPT 5.2µM, TGFb SMAD3 inh inconclusive, HepG2 tox 13µM and TDP1 cell CPT 5.2µM.
For CC1CC(C)CN(C(=O)CSC2=Nc3ccccc3C3=NC(Cc4c[nH]c5ccccc45)C(=O)N23)C1 (configuration not stated) the results were IL1B secr inh inactive, TDP1 inh inactive, TDP1 cell noCPT 16µM, TGFb SMAD3 inh inactive, HepG2 tox inactive and TDP1 cell CPT inconclusive.
For CN(C)c1ccc(CNC(=O)CCn2c(=O)c3cccn3c3ccc(F)cc32)cc1 the results were TDP1 inh inactive, TDP1 cell noCPT inactive, TGFb SMAD3 inh inactive, HepG2 tox inactive and TDP1 cell CPT inactive.
`COc1ccc(-n2cc(CNCCCn3ccnc3)c(-c3cccc(F)c3)n2)cc1` gave IL1B secr inh inconclusive, TDP1 inh inactive, TDP1 cell noCPT inactive, TGFb SMAD3 inh inconclusive, HepG2 tox inactive and TDP1 cell CPT inconclusive.
Cc1cccc(N2CCN(C(=O)Cn3nc(C)c4sc5ccccc5c4c3=O)CC2)c1C was read as TDP1 inh inactive, TDP1 cell noCPT inactive, TGFb SMAD3 inh inactive, HepG2 tox inactive and TDP1 cell CPT inactive.
Screening COc1ccc(OC)c(CNC(=O)c2cc(=O)[nH]c3ccc(S(=O)(=O)N4CCCCC4C)cc23)c1 (configuration not stated) returned TDP1 inh inactive, TDP1 cell noCPT 16µM, TGFb SMAD3 inh inactive, HepG2 tox inactive and TDP1 cell CPT inconclusive.
Screening CC(C)C(=O)N1CCN(c2ccccc2NC(=S)NC(=O)c2ccco2)CC1 returned IL1B secr inh inactive, TDP1 cell noCPT inconclusive, TGFb SMAD3 inh inactive, HepG2 tox inactive and TDP1 cell CPT 16µM.
COc1cc(CN2CCCC(n3cc(C(=O)N4CCCC4)nn3)C2)cc(OC)c1 (configuration not stated) was read as TDP1 cell noCPT inactive and TDP1 cell CPT inactive.
`Cc1nc2c(c(=O)n1Cc1ccccc1Cl)c1nc3ccccc3nc1n2Cc1ccco1` gave TDP1 inh inactive.
Screening CCOc1ccccc1NC(=O)C(NCC1(N2CCCCC2)CCCCC1)c1ccccc1 (configuration not stated) returned IL1B secr inh inconclusive, TDP1 inh inactive, TDP1 cell noCPT 16µM, TGFb SMAD3 inh inconclusive, HepG2 tox inactive and TDP1 cell CPT inconclusive.
CNCC(=O)c1c[nH]c2ccccc12 was read as TDP1 cell noCPT inconclusive, TGFb SMAD3 inh inactive, HepG2 tox inactive and TDP1 cell CPT inconclusive.
For Cc1ccc(NC(=O)Cn2c(=O)n(Cc3ccco3)c(=O)c3ccccc32)c(C)c1 the results were IL1B secr inh inactive, TDP1 inh inactive, TDP1 cell noCPT inactive, TGFb SMAD3 inh inactive, HepG2 tox inactive and TDP1 cell CPT inconclusive.
Screening Cc1ccc(C)c(N2CCN(C3C(=O)Nc4ccccc4-n4nnnc43)CC2)c1 (configuration not stated) returned IL1B secr inh inactive, TDP1 cell noCPT 16µM and TDP1 cell CPT 21µM.
Screening CC1CCCCC1NC(=O)CCC(=O)N1CCOc2ccc(Cl)cc21 (configuration not stated) returned IL1B secr inh inactive, TDP1 inh inactive, TDP1 cell noCPT inactive, TGFb SMAD3 inh inactive, HepG2 tox inactive and TDP1 cell CPT inactive.
CCOc1ccc(C(=O)c2cnc3ccc(Cl)cc3c2S(=O)(=O)c2ccc(C)cc2)cc1 was read as TDP1 inh inactive, TDP1 cell noCPT 5.2µM, TGFb SMAD3 inh inactive, HepG2 tox inactive and TDP1 cell CPT 5.8µM.
Screening CN(Cc1ccc(Cl)c(Cl)c1)C(=O)c1ccccc1SCC(=O)N1CCCC1 returned IL1B secr inh -72.2, TDP1 inh inactive, TDP1 cell noCPT 20.6µM, TGFb SMAD3 inh inconclusive, HepG2 tox inactive and TDP1 cell CPT inconclusive.
For O=C(N/N=C/c1cccs1)c1n[nH]c2c1CCCC2 the results were IL1B secr inh inactive, TDP1 inh inactive, TDP1 cell noCPT 21µM, TGFb SMAD3 inh inactive, HepG2 tox inactive and TDP1 cell CPT inconclusive.
For O=C(NC1=NCCCCC1)c1cccc2ccccc12 the results were IL1B secr inh inactive, TDP1 inh inactive, TDP1 cell noCPT inactive, TGFb SMAD3 inh inactive, HepG2 tox inactive and TDP1 cell CPT inactive.

Screening data deposited in PubChem BioAssay by National Center for Advancing Translational Sciences (NCATS).
